Bioassay records deposited in PubChem BioAssay by National Center for Advancing Translational Sciences (NCATS).
A selection: hits, their analogues and other compounds. The true share with any hit is near 14%.
Giardia FBPA inh – blocks Giardia fructose-bisphosphate aldolase activity. 290,000 compounds, 0.71% hits. Potency, µM (top dose mostly 59.6 µM), usual class: inhibitors. AID 2451. purified Giardia FBPA; note: nearly all actives have a fitted effect of over 55% in size
Target sequence (A8B2U2 whole entry, looked up): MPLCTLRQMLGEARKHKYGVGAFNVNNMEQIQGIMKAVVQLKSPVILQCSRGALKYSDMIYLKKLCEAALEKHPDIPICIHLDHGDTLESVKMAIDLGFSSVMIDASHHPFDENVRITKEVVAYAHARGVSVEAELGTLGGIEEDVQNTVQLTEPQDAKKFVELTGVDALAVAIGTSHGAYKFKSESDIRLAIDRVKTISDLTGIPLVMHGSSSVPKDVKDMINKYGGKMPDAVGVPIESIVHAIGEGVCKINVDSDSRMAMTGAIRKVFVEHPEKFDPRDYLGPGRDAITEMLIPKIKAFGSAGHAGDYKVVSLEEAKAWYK
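Giardia FBPA (40 nM reagent) was preincubated 10 min at RT with compound (up to 57.5 uM final), then substrate plus GAPDH/TPI/NAD/arsenate coupling system with diaphorase/resazurin was added; resorufin fluorescence (525/598 nm) was read after 20 min.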
Pf growth 48h – P. falciparum growth inhibition at 48 hours (one generation); AID 504832; P. falciparum luciferase growth in erythrocytes, 48 h; 310,000 compounds, 5.9% hits; Potency, µM (highest dose often 28.7 µM), hits mostly inhibitors
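Cell-based growth assay: transgenic P. falciparum expressing firefly luciferase, cultured in red cells within RPMI 1640 containing 0.5% w/v Albumax, 24 mM bicarbonate and gentamycin. A drop in luciferase activity indicates inhibition.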
Sm TGR block – S. mansoni TGR enzyme inhibition; Q962Y6; Potency, µM (top dose mostly 114 µM), hits mostly inhibitors; purified TGR, DTNB reduction, TNB absorbance 405 nm; 360,000 compounds, 3% hits; AID 485364; note: nearly all actives have a fitted effect of over 60% in size
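Kinetic colorimetric format: TGR-catalysed, NADPH-driven DTNB reduction monitored via TNB absorbance. Enzyme dispensed at 20 nM; compound exposure 15 min at room temperature before reaction start.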
Pf growth 96h – P. falciparum growth inhibition at 96 hours | P. falciparum luciferase reporter growth, 96 h | Potency, µM (series often up to 28.7 µM), most hits filed as inhibitors | AID 504834 | 320,000 compounds, 6.9% hits
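Readout is luminescence from an integrated firefly luciferase in P. falciparum. Red cells, 2% hematocrit and 0.05% parasitemia final, were cultured with compound through two parasite generations (96 hours) at 37 C, 5% CO2.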
HCMV inh – blocks human cytomegalovirus replication; HFF cells, HCMV-luciferase reporter, 72 h; active compounds read low; activity change, negative = inhibition, % at 57.5 µM; 410,000 compounds, 4.5% hits; AID 1259415; in the data active = activity change below about -60%; inconclusive = no clear call, values can overlap the other calls; inactive = above about -39%
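Cell-based, HFFs, 1000 cells/well, 16 h 37C; cpds in DMSO + HCMV-luc, MOI 1 PFU/cell; 72 h 37C; OneGlo luminescence after 5 min RT; norm. to buffer vs Salinomycin 10uM.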
Large screens that a line does not name were inactive. Unless noted, calls come from the whole dose curve; as a rule, active = well fitted curve in the direction sought with a large enough effect; inconclusive = small, poorly fitted or top-dose-only effect, or another doubt; inactive = no such curve, though single readings can be large; an effect the other way counts as inactive or inconclusive.

Cc1ccc(-c2nnc(N3CCN(C(=O)COc4ccccc4)CC3)c3ccccc23)cc1	Pf growth 96h 5.22µM, HCMV inh inconclusive (no result: Pf growth 48h)
Cc1cc(OCC(=O)Nc2ccccc2N2CCCC2)ccc1C(C)C	Pf growth 48h inconclusive, Pf growth 96h inconclusive, HCMV inh inconclusive (no result: Giardia FBPA inh)
O=C1NC(=S)N(c2ccc(F)cc2)C(=O)/C1=C\c1ccoc1	Giardia FBPA inh inconclusive, Sm TGR block 32µM, Pf growth 96h inconclusive (no result: HCMV inh)
CC(C)c1ccc(N(CC(=O)N2CCN(Cc3ccccc3)CC2)S(C)(=O)=O)cc1	none
CCN(c1ccccc1)S(=O)(=O)c1ccc(Cl)c(C(=O)NC2CCN(Cc3ccccc3)CC2)c1	HCMV inh -70 (no result: Giardia FBPA inh, Pf growth 48h, Sm TGR block, Pf growth 96h)
CC(=O)N1CC(C)Oc2ccc(S(=O)(=O)NC(CC(=O)O)c3cc(C)ccc3C)cc21 (stereo not drawn)	Pf growth 96h 12µM, HCMV inh inconclusive
COc1ccc(CN2CC(C(=O)NCc3cccc(OC)c3)CC2=O)cc1 (stereo not drawn)	HCMV inh -105
CCS(=O)(=O)N1CCC(C(=O)NCc2ccco2)CC1	none
CS(=O)(=O)N1CCC(C(=O)NCc2ccc(Cl)cc2)CC1	Pf growth 48h 2.3µM
O=C(CCC1N=C2c3ccccc3N=C(SCc3cccc(F)c3)N2C1=O)NC1CCCCC1 (stereo not drawn)	none (no result: Giardia FBPA inh, Pf growth 48h, Pf growth 96h)
Cc1cc(C)c(NC(=S)N(CCCN2CCN(C)CC2)Cc2cccs2)c(C)c1	Pf growth 96h 10µM
C[C@H]1Cc2c(COc3ccccc3)nc3c(c2CO1)CN(C(=O)c1cccnc1)CC3	none (no result: Pf growth 48h, Sm TGR block, Pf growth 96h, HCMV inh)
NC(=O)c1ccc(-c2nc(-c3ccc4c(c3)OCO4)c(-c3ccccn3)[nH]2)cc1	none (no result: Pf growth 48h, Sm TGR block, Pf growth 96h, HCMV inh)
COc1cccc(CN2CC(C(=O)NC3CCCCCC3)CCC2=O)c1 (stereo not drawn)	Pf growth 96h inconclusive (no result: Giardia FBPA inh)
CCCOC(=O)c1ccc(-c2c(C)noc2-c2ccc(OC)cc2O)o1	Pf growth 48h 0.74µM (no result: Pf growth 96h)
N#Cc1c(-c2ccco2)cc(-c2cccnc2)nc1N	Giardia FBPA inh inconclusive, Sm TGR block 11µM
CC(=O)c1c(C)n(CCc2ccc(Cl)cc2)c2ccc(O)cc12	Pf growth 96h 5.86µM
Cc1c(NS(=O)(=O)c2cc(C(=O)NC(C)c3ccccc3)ccc2Cl)c(=O)n(-c2ccccc2)n1C (stereo not drawn)	Pf growth 96h inconclusive (no result: Giardia FBPA inh)
CNc1ccccc1-n1ccc(-c2ccccc2)n1	none (no result: Pf growth 96h)
O=C(OCCCOC(=O)c1ccccc1O)c1ccccc1O	none
CCOc1ccc(C(=O)c2oc3ccccc3c2NC(=O)Cc2coc3cc(C)cc(C)c23)cc1	none (no result: Giardia FBPA inh, Pf growth 48h, Pf growth 96h)
CCOC(=O)c1cc2c(=O)n3ccccc3nc2n(Cc2ccco2)c1=NC(=O)c1ccccc1OCC	Pf growth 48h inconclusive, Sm TGR block inconclusive
CN1CCN(C(=O)C2CCC(=O)N(Cc3cccc(C(F)(F)F)c3)C2)CC1 (stereo not drawn)	Sm TGR block 7.9µM (no result: Giardia FBPA inh)
CC(C)(CC(=O)O)CC(=O)NNc1ncccc1C#N	Pf growth 48h 4.1µM
CN(C)c1ccc(N/C(=N\S(=O)(=O)c2cccs2)c2ccccc2)cc1	HCMV inh -68
CC(C)(C)NC(=O)Nc1nnc(SCC(=O)NC2CCCCC2)s1	Pf growth 48h inconclusive, Pf growth 96h inconclusive (no result: Giardia FBPA inh)
CCOC(=O)c1cc2c(=O)n3ccccc3nc2n(Cc2ccco2)c1=NC(=O)c1cccc(C)c1	none (no result: Giardia FBPA inh, Pf growth 48h, Pf growth 96h)
O=C(c1ccc2c(c1)OCO2)C1CCCN(Cc2ccccn2)C1 (stereo not drawn)	Pf growth 48h inconclusive
Cn1c(=O)c2[nH]c(N=NNc3ccccc3F)nc2n(C)c1=O	Giardia FBPA inh inconclusive, Sm TGR block 39.8µM
COc1ccc(CN2CC(C(=O)NCCC(C)C)CC2=O)cc1 (stereo not drawn)	none
Cn1ncc([N+](=O)[O-])c1C(=O)Nc1nccs1	HCMV inh -64.4
COc1ccc(/C=C2\SC(=S)N(CCC(=O)N3CCCCC3CCO)C2=O)cc1 (stereo not drawn)	Pf growth 48h inconclusive, Pf growth 96h inconclusive, HCMV inh -84.0
Cc1cccc(/C=N/NC(=O)c2cc(Br)ccc2O)n1	Giardia FBPA inh inconclusive, Pf growth 96h 12µM
CC(C)CC1Nc2ncnc(N3CCN(c4ccccc4)CC3)c2N(Cc2ccc(Br)cc2)C1=O (stereo not drawn)	Pf growth 48h 2.9µM, Pf growth 96h 5.9µM (no result: Giardia FBPA inh)
CCN(CC)c1ccc2nc3ccc(N)cc3[n+](-c3ccccc3)c2c1	Pf growth 48h 0.29µM, Pf growth 96h inconclusive (no result: Giardia FBPA inh, HCMV inh)
